In the library only some 3.5% were active in any assay of this set; here they are far more common.
GDH-TPI inh – GDH-TPI coupled enzyme inhibition counter-screen. hit rate 1.2% among 360,000. AID 588335. inhibition, % at 4.8 µM. GDH-TPI coupled enzyme counterscreen, NADH absorbance; in the data active = inhibition above about 30%;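 note: 0% = DMSO wells and 100% = wells lacking the enzyme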
Mtb FBA inh – inhibitors of M. tuberculosis fructose-bisphosphate aldolase; purified M. tuberculosis FBA, fluorescence read-out; inhibition, % at 1 µM; hit rate 2.3% among 360,000; AID 588726; in the data active = inhibition above about 27%;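 note: 0% = vehicle and 100% = reference inhibitor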
Target sequence (P9WQA3 whole entry, looked up): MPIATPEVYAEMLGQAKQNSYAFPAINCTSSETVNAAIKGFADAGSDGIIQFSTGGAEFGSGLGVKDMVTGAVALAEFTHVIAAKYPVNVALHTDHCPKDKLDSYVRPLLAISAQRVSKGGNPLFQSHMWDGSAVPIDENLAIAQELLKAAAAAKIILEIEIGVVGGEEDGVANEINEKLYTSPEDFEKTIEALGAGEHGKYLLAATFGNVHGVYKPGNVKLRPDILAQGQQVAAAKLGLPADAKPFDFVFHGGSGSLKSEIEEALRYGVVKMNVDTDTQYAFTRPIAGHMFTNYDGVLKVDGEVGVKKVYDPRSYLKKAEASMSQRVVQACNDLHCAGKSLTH
Mtb UGM inh – blocks M. tuberculosis UGM enzyme; purified UGM, fluorescence polarization probe displacement; P9WIQ1; AID 504406; inhibition, % at 10 µM; hit rate 0.06% among 320,000; in the data active = inhibition above about 10%, passing the limit was not always enough
Rv3671c protease – inhibits the M. tuberculosis serine protease Rv3671c; P9WHR9; hit rate 0.048% among 320,000; inhibition, % at 5.96 µM; in the data active = inhibition above about 38%;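 note: extracellular domain of Rv3671c used as enzyme; 0% = enzyme with DMSO and 100% = no enzyme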
Mtb bLac sens – beta-lactam sensitization of Mtb H37Rv. inhibition, % at 25 µM. hit rate 0.27% among 330,000. AID 434955. M. tuberculosis H37Rv growth with meropenem, percent inhibition; call rule not given here;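 note: growth measured after seven days incubation then overnight dye step; 0% = bacteria only wells and 100% = bacteria with antibiotic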
* marks the source's active call; other numbers are inactive results; · = no result given; + = active, no number.

SMILES	GDH-TPI inh	Mtb FBA inh	Mtb UGM inh	Rv3671c protease	Mtb bLac sens
Cc1cccn2c(=O)nc(SCC(=O)NCCc3ccccc3)nc12	8	5	0	7	-12
O=C(c1ccccc1)N(Cc1ccccc1)c1ccccn1	-2	-1	0	-2	-3
O=c1c(-c2nc3ccccc3s2)cccn1Cc1ccccc1	21	194*	1	8	3
O=[N+]([O-])c1ccc(N2N=C(c3ccccc3)CC2c2ccccc2O)cc1 (stereo not drawn)	4	-12	1	·	24
COc1cccc2c(=O)ccoc12	-7	17	-1	0	0
CC(=O)Nc1ccc(-c2ccccc2)s1	5	2	1	1	-4
COCC(C)NC(=O)c1cc2c(ccc3ccccc32)oc1=O (stereo not drawn)	9	+	1	8	4
CC(=O)Nc1cccc2cc(O)ccc12	11	-1	·	·	·
COc1ccc(OC)c(/C=C(\NC(=O)c2ccccc2)C(=O)N/N=C/c2ccc(C)s2)c1	49*	-3	4	12	4
CC(CCc1ccccc1)NC(=O)Cc1cccs1 (stereo not drawn)	-2	0	-1	0	12
CCCCn1c(C)cc(/C=C(\C#N)C(=O)O)c1C	27	3	1	-4	3
Cn1c(=O)c2cc(NC(=O)Cc3ccccc3F)ccc2n1Cc1ccc(Cl)cc1	4	133*	·	·	·
N#Cc1c(-c2ccccc2)cc(-c2ccc(O)cc2)nc1N	23	17	2	-8	42
N#Cc1ccc(C(=O)Nc2nnc(-c3cccs3)o2)cc1	33*	0	1	-4	97
O=C(N/N=C/c1ccc(N2CCOCC2)s1)c1ccc(O)cc1	34*	1	·	·	·
CCOc1ccc(C(=O)NNC(=O)CNC(=O)c2ccc(C)s2)cc1OC	-7	-1	0	2	-5
CCOc1ccc(NC(=O)CN(C)C(=O)c2cc([N+](=O)[O-])ccc2N2CCOCC2)cc1OCC	21	-4	1	-5	-11
CC(C)Oc1cc(F)ccc1-c1cc(C(=O)NCc2ccccc2)[nH]n1	5	-2	·	·	·
N#Cc1ccc(-c2nc3ccc(Cl)cn3c2Cc2cccc(Cl)c2)cc1	·	16	·	·	·
CCCc1c(C(=O)N/N=C/c2ccc(C)o2)nnn1-c1nonc1N	42*	3	·	·	·
O=C(CSc1nnc(C2CC2)n1C1CC1)c1cccs1	-2	-1	1	2	-9
O=C(N/N=C/c1ccc(O)cc1O)C(=O)N/N=C/c1ccc(O)cc1O	41*	-3	2	-1	3
COc1ccc2nc(/C=N/NC(=O)CCNC(=O)OC(C)(C)C)ccc2c1	52*	69*	3	9	-6
CC(=O)NC1CC2CCCC(C1)N2CC(=O)N1CCCc2ccccc21 (stereo not drawn)	5	2	-1	3	-10
BrC(=C\c1ccccc1)/C=N/Nc1nc(N2CCOCC2)nc(N2CCOCC2)n1	31*	-1	2	-7	53
SMILES	GDH-TPI inh	Mtb FBA inh	Mtb UGM inh	Rv3671c protease	Mtb bLac sens
CC1(C)CC(=O)C2=C(C1)NC1=C(C(=O)c3ccccc31)C2c1cc([N+](=O)[O-])ccc1O (stereo not drawn)	23	-6	-2	27	6
CCC(=O)N1N=C(c2ccc(NS(=O)(=O)CC)cc2)CC1c1ccc(C)cc1 (stereo not drawn)	5	+	-2	-4	7
COc1ccc(C2CC(c3ccccc3)=NN2c2ccccc2)c(C(=O)O)c1OC (stereo not drawn)	5	197*	1	0	8
CSc1ccc(C(=O)C2CCCN(C(=O)c3nonc3C)C2)cc1 (stereo not drawn)	28	0	3	-16	3
CN(CC(=O)Nc1ccc(Cl)c(Cl)c1)C(=O)CNC(=O)C1CCCCC1	1	-1	1	-3	2
O=C(N/N=C/c1ccc(Br)s1)c1ccccc1[N+](=O)[O-]	38*	-3	4	-2	-2
N#CCC(=O)Nn1c(=S)[nH]c2ccccc2c1=O	1	2	0	-9	1
CCOC(=O)C1CCCN(C(=O)c2ccc(OCC)cc2)C1 (stereo not drawn)	-6	+	0	-4	5
Cn1cc(/C=C(\NC(=O)c2ccccc2)C(=O)NCCCN2CCOCC2)c2ccccc21	33*	2	-2	-2	11
NC(=O)CSc1nnc2ccc(-c3ccco3)nn12	16	18	-1	7	15
O=C(/C=C/c1ccc(Cl)cc1)NC(=S)Nc1ccccc1C(=O)O	38*	6	1	-4	-2
COc1ccc(S(=O)(=O)NC(N)=NCCc2ccccc2OC)cc1	-4	191*	5	14	-1
CCOCCCNC(=O)Cn1nc(Cc2ccncc2)c2ccccc2c1=O	8	3	-4	0	4
CCN(CC)c1ccc(/C=C2\C(=O)NC(=O)N(CC3CCCO3)C2=O)cc1 (stereo not drawn)	33*	-1	1	-7	0
Cc1cc(OCC(=O)N2CCC(C(=O)O)CC2)c2c(C)cc(=O)oc2c1	6	130*	0	2	-2
N#Cc1nc(-c2cccs2)oc1NCc1ccco1	20	+	-1	0	3
CCCCn1c(=O)[nH]c2nc3cc(N)ccc3nc2c1=O	1	-10	33*	9	-5
COc1ccc(/C=N/NC(=O)c2nc(-c3ccccc3)n(-c3ccccc3)n2)cc1OC	37*	2	1	-1	4
O=C(O)CC(NC(=O)c1cccc([N+](=O)[O-])c1)c1ccc2c(c1)OCO2 (stereo not drawn)	0	-2	0	9	0
O=[N+]([O-])c1ccc(N2CCOCC2)cc1NCc1ccccc1	13	-7	0	4	16
CCCCn1c(N)c(N(CC(C)C)C(=O)C2CCCN(C(=O)c3ccc(Cl)cc3)C2)c(=O)[nH]c1=O (stereo not drawn)	4	4	-3	-1	-1
COc1ccc(-c2ccnc3nc(-n4cccc4)nn23)cc1	11	6	0	-9	7
COc1ccc(/C=C/c2cc(-c3ccc(C)cc3)o[n+]2C)cc1	55*	12	0	-2	100
COc1ccc(N/N=C(\C#N)C(N)=O)cc1	20	-5	-5	6	-3
CCOc1ccccc1N=Cc1c(O)n(C)c(=O)n(C)c1=O	-4	2	·	·	·
O=C(CCn1c(=O)c2cccn2c2cccnc21)N1CCN(c2cccc(Cl)c2)CC1	2	2	1	-6	91
O=C(/C=C\c1ccco1)Nc1nc(-c2ccc3ccccc3c2)cs1	36*	2	-2	-168	0
Cc1cccc(-n2cnc3c(sc4nc(N5CCOCC5)c5c(c43)CCCC5)c2=O)c1	17	-1	1	-9	65
C(=N\Nc1cc(N2CCCCC2)ncn1)/c1ccco1	42*	-2	1	2	4

High-throughput results (PubChem BioAssay)
